The text below walks through data of PubChem BioAssay (NCI).

The structures appear in SMILES notation. About 83,000 compounds went through this panel and 20% of them were active in at least one assay; those are over-represented in the sample as a whole.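 For each line, cells grew in 96-well plates with the test compound present at a single concentration for 48 hours.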 Values without a mark were called inactive. Active and inactive are the calls of the source. The calls were made as follows: active = growth percent below 10; inactive = the rest.

Among the test systems are HCT-15 colon; HT29 colon; SNB-75 CNS; SNB-19 CNS; U251 CNS; PC-3 prostate; SK-MEL-5 melanoma; UACC-62 melanoma; LOX IMVI melanoma; SK-MEL-28 melanoma; SK-MEL-2 melanoma; EKVX NSCLC; SN12C renal; UO-31 renal; TK-10 renal; ACHN renal; CAKI-1 renal; A498 renal; CCRF-CEM leukemia; MOLT-4 leukemia.
Holding throughout (assay): NCI-60 one-dose screen, 48 h (100 = growth as untreated, 0 = no growth, -100 = all killed)
Common to all, as to conditions: 10 µM unless noted

Take `COc1cc(Cc2cc(-c3ccccc3)nn(Cc3ccccc3)c2=O)cc(OC)c1OC`: the growth is 29.1% with HCT-15 colon; 32.2% with HT29 colon; 61% in the experiment on SNB-75 CNS; 51.7% in the experiment with SNB-19 CNS; 32.9% in the experiment with U251 CNS; 22.7% in the experiment on PC-3 prostate. Moreover, the growth in the experiment with SK-MEL-5 melanoma is 40.2%; in the experiment with UACC-62 melanoma it was 37.7%; in the experiment with LOX IMVI melanoma, 43.7%; in the experiment on SK-MEL-28 melanoma, 56.2%; with SK-MEL-2 melanoma, 38.4%; in the experiment with EKVX NSCLC, 14.7%. In addition, the growth was 40.9% in the experiment with SN12C renal; 21.6% in the experiment on UO-31 renal; 45.2% in the experiment with TK-10 renal; 27.9% in the experiment with ACHN renal; 44.4% in the experiment on CAKI-1 renal; 51.1% in the experiment with A498 renal. Moreover, the growth in the experiment with CCRF-CEM leukemia is 34.8%; with MOLT-4 leukemia, 5.01% (active).

Regarding `NS(=O)(=O)c1ccc(C(=O)NN2C(=O)c3ccccc3C2=O)cc1`, the growth in the experiment with HCT-15 colon is 107%; in the experiment with HT29 colon, 111%; in the experiment on SNB-75 CNS, 74.8%; in the experiment on SNB-19 CNS, 102%; in the experiment with U251 CNS, 106%; with PC-3 prostate it was 105%. Further, the growth was 103% in the experiment with SK-MEL-5 melanoma; 102% in the experiment on UACC-62 melanoma; 103% in the experiment with LOX IMVI melanoma; 113% in the experiment with SK-MEL-28 melanoma; 116% in the experiment with SK-MEL-2 melanoma; 105% with EKVX NSCLC. Moreover, the growth with SN12C renal is 104%; with UO-31 renal, 89.9%; in the experiment on TK-10 renal, 103%; with ACHN renal, 112%; in the experiment on CAKI-1 renal, 94%; in the experiment on A498 renal, 73.3%. Moreover, the growth with CCRF-CEM leukemia and with MOLT-4 leukemia was 107% each time.

Take `O=C(c1c[nH]c2ccccc12)c1n[nH]c(=S)n1-c1ccc([N+](=O)[O-])cc1`: the growth with HCT-15 colon is 64.7%; in the experiment on HT29 colon it was 98.6%; with SNB-75 CNS, 95.4%; in the experiment on SNB-19 CNS it was 116%; in the experiment with U251 CNS, 105%; with PC-3 prostate it was 83.9%. Further, the growth was 88.3% in the experiment on SK-MEL-5 melanoma; 93.1% in the experiment with UACC-62 melanoma; 100% with LOX IMVI melanoma; 107% in the experiment on SK-MEL-28 melanoma; 86.4% with SK-MEL-2 melanoma; 94.6% in the experiment on EKVX NSCLC. The growth was 92.8% in the experiment on SN12C renal; 75.2% with UO-31 renal; 117% in the experiment on TK-10 renal; 96.1% in the experiment on ACHN renal; 85.4% in the experiment on CAKI-1 renal; 87.9% in the experiment with A498 renal. Further, the growth in the experiment on CCRF-CEM leukemia was 85.1%; with MOLT-4 leukemia, 86%.

Take `c1ccc(-c2nc3ccccc3[nH]2)c(OCCCCCOc2ccccc2-c2nc3ccccc3[nH]2)c1`: the growth with HCT-15 colon was 58%; in the experiment on HT29 colon, 74.8%; in the experiment with SNB-75 CNS, 89.8%; in the experiment on SNB-19 CNS, 91.7%; in the experiment with U251 CNS it was 74.5%; with PC-3 prostate it was 43.4%. For the same compound, the growth with SK-MEL-5 melanoma is 58.9%; in the experiment on UACC-62 melanoma, 59.1%; in the experiment on LOX IMVI melanoma, 62%; with SK-MEL-28 melanoma, 45.9%; with SK-MEL-2 melanoma it was 85.4%; in the experiment with EKVX NSCLC, 68.2%. The growth in the experiment on SN12C renal was 63.4%; in the experiment on UO-31 renal, 58.6%; in the experiment with TK-10 renal, 100%; in the experiment on ACHN renal, 89.4%; with CAKI-1 renal, 104%; in the experiment with A498 renal, 71.5%. The growth is -44.1% (active) in the experiment on CCRF-CEM leukemia and 56.3% with MOLT-4 leukemia.

Turning to `O=C(Nc1cc(Cl)ccc1O)c1ccccc1Nc1ccnc(C(F)(F)F)c1`, the growth with HCT-15 colon was 14.1%; with HT29 colon, 38.2%; with SNB-75 CNS, 55.6%; with SNB-19 CNS, 16.2%; in the experiment on U251 CNS it was 10.8%; with PC-3 prostate, 7.3% (active). Moreover, the growth in the experiment on SK-MEL-5 melanoma is -43.8% (active); in the experiment with UACC-62 melanoma, 23.1%; with LOX IMVI melanoma, 18.8%; in the experiment on SK-MEL-28 melanoma it was 75%; in the experiment on SK-MEL-2 melanoma, 31.8%; in the experiment on EKVX NSCLC, 75.8%. Besides, the growth in the experiment on SN12C renal was 3.5% (active); in the experiment on UO-31 renal it was 1.11% (active); in the experiment on TK-10 renal, 74.5%; with ACHN renal, 7.95% (active); in the experiment on CAKI-1 renal it was 72.1%; in the experiment with A498 renal, 53.7%. The figures for the growth in the experiment with CCRF-CEM leukemia and in the experiment with MOLT-4 leukemia were -2.43% (active) and -25% (active), respectively.

For `C=C(C)[C@@H]1CC[C@]2(CO)CC[C@]3(C)[C@H](CC[C@@H]4[C@@](C)(CCCN)[C@H](C(=C)C)CC[C@]43C)[C@@H]12`, the growth in the experiment on HCT-15 colon was -81.7% (active); in the experiment on HT29 colon, -54.4% (active); with SNB-75 CNS it was -91.9% (active); in the experiment on SNB-19 CNS, 1.21% (active); in the experiment on U251 CNS, -88.6% (active); with PC-3 prostate it was 0.447% (active). The growth in the experiment on SK-MEL-5 melanoma was -87.5% (active); in the experiment with UACC-62 melanoma, -88.6% (active); with LOX IMVI melanoma it was -97.8% (active); in the experiment with SK-MEL-28 melanoma it was -98.3% (active); in the experiment with SK-MEL-2 melanoma it was -61.6% (active); in the experiment with EKVX NSCLC it was -12.9% (active). Further, the growth with SN12C renal was -97.6% (active); with UO-31 renal it was -43.4% (active); in the experiment on TK-10 renal it was -62.9% (active); in the experiment with ACHN renal, -100% (active); in the experiment with CAKI-1 renal, -54.9% (active); with A498 renal it was -85.7% (active). Besides, the growth in the experiment with CCRF-CEM leukemia was -16% (active); in the experiment on MOLT-4 leukemia, -32.4% (active).

Turning to `Clc1ccc(Nc2ncc(Cc3cccc(Cl)c3Cl)s2)cc1`, the growth was 92.3% with HCT-15 colon; 95.7% in the experiment with HT29 colon; 116% in the experiment on SNB-75 CNS; 98% with SNB-19 CNS; 85.7% with U251 CNS; 88% in the experiment with PC-3 prostate. Besides, the growth with SK-MEL-5 melanoma is 97.1%; with UACC-62 melanoma it was 81.6%; in the experiment on LOX IMVI melanoma, 97.7%; with SK-MEL-28 melanoma, 95.6%; with SK-MEL-2 melanoma it was 101%; in the experiment with EKVX NSCLC, 97.9%. Also, the growth is 90.8% with SN12C renal; 72.5% with UO-31 renal; 98.3% in the experiment with TK-10 renal; 97.5% in the experiment with ACHN renal; 87.7% with CAKI-1 renal; 93.7% with A498 renal. In addition, the results for the growth in the experiment with CCRF-CEM leukemia and with MOLT-4 leukemia were 94% and 86.7%, respectively.

In the case of `Cc1cc(NCCCNc2ccnc3cc(Cl)ccc23)nc(Nc2ccc(C(=O)N3CCCCC3)cc2)n1`, the growth in the experiment on HCT-15 colon is 0.549% (active); in the experiment on HT29 colon, -5.41% (active); in the experiment on SNB-75 CNS it was 26.7%; in the experiment on SNB-19 CNS, 25.6%; in the experiment with U251 CNS, -8.28% (active); in the experiment on PC-3 prostate, 50.5%. Further, the growth in the experiment with SK-MEL-5 melanoma was -98.5% (active); in the experiment with UACC-62 melanoma, -71.2% (active); in the experiment with LOX IMVI melanoma it was -77.1% (active); with SK-MEL-28 melanoma it was -71.2% (active); in the experiment on SK-MEL-2 melanoma, 75.7%; with EKVX NSCLC, 48.4%. In addition, the growth is 36.6% in the experiment with SN12C renal; 57.6% in the experiment on UO-31 renal; 5.49% (active) in the experiment on TK-10 renal; 43.2% with ACHN renal; 76.2% in the experiment on CAKI-1 renal; 66.9% in the experiment with A498 renal. For the same compound, the growth is 14.4% with CCRF-CEM leukemia and 20.7% with MOLT-4 leukemia.
